# Reference: publication PMC11006913
# Where a chain is given by its changes, count along the chain named.
# What was measured:
# Assay in all cases: PBM; 200 nM protein, PBS
# Conditions in all cases: dsDNA, one strand shown
# [1] = target: MSX2 (Homo sapiens, UniProt P35548 130-214, R199I)
# [2] = target: MSX2 (Homo sapiens, UniProt P35548 130-214)
# [3] = target: MSX2 (Homo sapiens, UniProt P35548 130-214, F161Y)
# [4] = target: ALX1 (Homo sapiens, UniProt Q15699 118-204, L144V)
# [5] = target: ALX1 (Homo sapiens, UniProt Q15699 118-204, L144R)
# [6] = target: ALX1 (Homo sapiens, UniProt Q15699 118-204)
# [7] = target: HOXA2 (Homo sapiens, UniProt O43364 129-215, R185K)
# [8] = target: ALX3 (Homo sapiens, UniProt O95076 139-225, N203Q)
# [9] = target: ALX3 (Homo sapiens, UniProt O95076 139-225)
# [10] = target: ALX3 (Homo sapiens, UniProt O95076 139-225, L168Q)
# [11] = target: ALX3 (Homo sapiens, UniProt O95076 139-225, L168V)
# [12] = target: ALX3 (Homo sapiens, UniProt O95076 139-225, N203S)
# [13] = target: PITX2 (Homo sapiens, UniProt Q99697 72-157)
# [14] = target: T1, NKX2-6 (Homo sapiens, UniProt A6NCS4 118-204)
# T1 sequence: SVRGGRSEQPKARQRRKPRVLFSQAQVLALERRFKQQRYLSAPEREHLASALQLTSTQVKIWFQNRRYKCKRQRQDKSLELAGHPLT
# [15] = target: VAX1 (Homo sapiens, UniProt Q5SQQ9 86-172)
# [16] = target: T2, NKX2-6 (Homo sapiens, UniProt A6NCS4 118-204, F151L)
# T2 sequence: T1 sequence with F34L
# [17] = target: VAX1 (Homo sapiens, UniProt Q5SQQ9 86-172, T142I)
# [18] = target: VAX1 (Homo sapiens, UniProt Q5SQQ9 86-172, K157R)
# [19] = target: NKX3-2 (Homo sapiens, UniProt P78367 192-278, P234S)
# [20] = target: NKX3-2 (Homo sapiens, UniProt P78367 192-278)
# Chain of NKX3-2 (Homo sapiens, UniProt P78367 192-278) (P78367 192-278): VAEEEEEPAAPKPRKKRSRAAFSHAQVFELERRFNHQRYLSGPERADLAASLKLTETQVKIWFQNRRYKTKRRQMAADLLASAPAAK
# Chain of MSX2 (Homo sapiens, UniProt P35548 130-214) (P35548 130-214): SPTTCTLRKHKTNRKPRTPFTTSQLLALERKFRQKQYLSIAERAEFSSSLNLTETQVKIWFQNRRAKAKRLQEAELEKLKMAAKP
# Chain of VAX1 (Homo sapiens, UniProt Q5SQQ9 86-172) (Q5SQQ9 86-172): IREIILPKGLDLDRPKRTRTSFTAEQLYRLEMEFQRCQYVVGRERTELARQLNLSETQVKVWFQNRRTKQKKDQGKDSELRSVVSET
# Chain of MSX2 (Homo sapiens, UniProt P35548 130-214, R199I) (P35548 130-214 R199I): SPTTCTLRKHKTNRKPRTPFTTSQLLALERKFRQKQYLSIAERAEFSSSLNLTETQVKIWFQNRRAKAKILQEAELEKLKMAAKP
# Chain of ALX1 (Homo sapiens, UniProt Q15699 118-204, L144R) (Q15699 118-204 L144R): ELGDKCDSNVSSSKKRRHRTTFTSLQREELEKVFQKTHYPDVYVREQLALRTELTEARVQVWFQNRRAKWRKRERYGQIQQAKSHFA
# Chain of VAX1 (Homo sapiens, UniProt Q5SQQ9 86-172, T142I) (Q5SQQ9 86-172 T142I): as the sequence (Q5SQQ9 86-172) above, with T57I counted along it
# Chain of ALX1 (Homo sapiens, UniProt Q15699 118-204) (Q15699 118-204): as the sequence (Q15699 118-204 L144R) above, with R27L counted along it
# Chain of ALX1 (Homo sapiens, UniProt Q15699 118-204, L144V) (Q15699 118-204 L144V): as the sequence (Q15699 118-204 L144R) above, with R27V counted along it
# Chain of MSX2 (Homo sapiens, UniProt P35548 130-214, F161Y) (P35548 130-214 F161Y): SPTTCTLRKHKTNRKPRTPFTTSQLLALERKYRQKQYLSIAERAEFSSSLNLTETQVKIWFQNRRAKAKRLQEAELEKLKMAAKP
# Chain of VAX1 (Homo sapiens, UniProt Q5SQQ9 86-172, K157R) (Q5SQQ9 86-172 K157R): as the sequence (Q5SQQ9 86-172) above, with K72R counted along it
# Chain of ALX3 (Homo sapiens, UniProt O95076 139-225, L168Q) (O95076 139-225 L168Q): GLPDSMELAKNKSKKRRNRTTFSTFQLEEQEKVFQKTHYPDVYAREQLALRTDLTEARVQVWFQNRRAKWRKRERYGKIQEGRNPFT
# Chain of HOXA2 (O43364 129-215 R185K): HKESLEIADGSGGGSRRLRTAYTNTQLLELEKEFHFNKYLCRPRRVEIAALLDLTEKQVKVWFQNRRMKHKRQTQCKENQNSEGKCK
# Chain of ALX3 (Homo sapiens, UniProt O95076 139-225, N203S) (O95076 139-225 N203S): as the sequence (O95076 139-225 L168Q) above, with Q30L, N65S counted along it
# Chain of ALX3 (Homo sapiens, UniProt O95076 139-225, N203Q) (O95076 139-225 N203Q): as the sequence (O95076 139-225 L168Q) above, with Q30L, N65Q counted along it
# Chain of ALX3 (Homo sapiens, UniProt O95076 139-225, L168V) (O95076 139-225 L168V): as the sequence (O95076 139-225 L168Q) above, with Q30V counted along it
# Chain of NKX3-2 (Homo sapiens, UniProt P78367 192-278, P234S) (P78367 192-278 P234S): as the sequence (P78367 192-278) above, with P43S counted along it
# Chain of ALX3 (Homo sapiens, UniProt O95076 139-225) (O95076 139-225): as the sequence (O95076 139-225 L168Q) above, with Q30L counted along it
sequence,measurement,setting,value
AATTACTG,binding signal,[1],"12.1 upbm affinity estimate (log intensity, higher = more binding, comparable within an allelic series)"
same,binding signal,[2],"13.3 upbm affinity estimate (log intensity, higher = more binding, comparable within an allelic series)"
same,binding signal,[3],"12.9 upbm affinity estimate (log intensity, higher = more binding, comparable within an allelic series)"
GAGGTGGC,binding signal,[1],"9.4 upbm affinity estimate (log intensity, higher = more binding, comparable within an allelic series)"
same,binding signal,[4],"6.34 upbm affinity estimate (log intensity, higher = more binding, comparable within an allelic series)"
same,binding signal,[5],"6.43 upbm affinity estimate (log intensity, higher = more binding, comparable within an allelic series)"
same,binding signal,[2],"9.42 upbm affinity estimate (log intensity, higher = more binding, comparable within an allelic series)"
same,binding signal,[3],"9.41 upbm affinity estimate (log intensity, higher = more binding, comparable within an allelic series)"
same,binding signal,[6],"6.4 upbm affinity estimate (log intensity, higher = more binding, comparable within an allelic series)"
GGTAATCA,binding signal,[1],"11 upbm affinity estimate (log intensity, higher = more binding, comparable within an allelic series)"
same,binding signal,[7],"13.3 upbm affinity estimate (log intensity, higher = more binding, comparable within an allelic series)"
GCTCCAGC,binding signal,[1],"9.46 upbm affinity estimate (log intensity, higher = more binding, comparable within an allelic series)"
same,binding signal,[8],"7.72 upbm affinity estimate (log intensity, higher = more binding, comparable within an allelic series)"
same,binding signal,[2],"9.45 upbm affinity estimate (log intensity, higher = more binding, comparable within an allelic series)"
same,binding signal,[9],"7.57 upbm affinity estimate (log intensity, higher = more binding, comparable within an allelic series)"
same,binding signal,[10],"7.7 upbm affinity estimate (log intensity, higher = more binding, comparable within an allelic series)"
same,binding signal,[11],"7.6 upbm affinity estimate (log intensity, higher = more binding, comparable within an allelic series)"
same,binding signal,[3],"9.5 upbm affinity estimate (log intensity, higher = more binding, comparable within an allelic series)"
same,binding signal,[12],"7.72 upbm affinity estimate (log intensity, higher = more binding, comparable within an allelic series)"
GATGATTA,binding signal,[1],"11.1 upbm affinity estimate (log intensity, higher = more binding, comparable within an allelic series)"
CTAATCAA,binding signal,[1],"11 upbm affinity estimate (log intensity, higher = more binding, comparable within an allelic series)"
GACCTCCC,binding signal,[1],"9.42 upbm affinity estimate (log intensity, higher = more binding, comparable within an allelic series)"
same,binding signal,[13],"8.09 upbm affinity estimate (log intensity, higher = more binding, comparable within an allelic series)"
same,binding signal,[2],"9.46 upbm affinity estimate (log intensity, higher = more binding, comparable within an allelic series)"
same,binding signal,[3],"9.44 upbm affinity estimate (log intensity, higher = more binding, comparable within an allelic series)"
CACCAGCC,binding signal,[1],"9.46 upbm affinity estimate (log intensity, higher = more binding, comparable within an allelic series)"
same,binding signal,[2],"9.42 upbm affinity estimate (log intensity, higher = more binding, comparable within an allelic series)"
same,binding signal,[3],"9.47 upbm affinity estimate (log intensity, higher = more binding, comparable within an allelic series)"
CAATCAAA,binding signal,[1],"10.9 upbm affinity estimate (log intensity, higher = more binding, comparable within an allelic series)"
GCAATCAA,binding signal,[1],"10.9 upbm affinity estimate (log intensity, higher = more binding, comparable within an allelic series)"
GGCCAGCA,binding signal,[1],"9.48 upbm affinity estimate (log intensity, higher = more binding, comparable within an allelic series)"
same,binding signal,[14],"9.51 upbm affinity estimate (log intensity, higher = more binding, comparable within an allelic series)"
same,binding signal,[2],"9.54 upbm affinity estimate (log intensity, higher = more binding, comparable within an allelic series)"
same,binding signal,[15],"7.05 upbm affinity estimate (log intensity, higher = more binding, comparable within an allelic series)"
same,binding signal,[16],"9.32 upbm affinity estimate (log intensity, higher = more binding, comparable within an allelic series)"
same,binding signal,[3],"9.57 upbm affinity estimate (log intensity, higher = more binding, comparable within an allelic series)"
same,binding signal,[17],"7.11 upbm affinity estimate (log intensity, higher = more binding, comparable within an allelic series)"
same,binding signal,[18],"7.17 upbm affinity estimate (log intensity, higher = more binding, comparable within an allelic series)"
CGACAATA,binding signal,[1],"10.5 upbm affinity estimate (log intensity, higher = more binding, comparable within an allelic series)"
same,binding signal,[2],"11 upbm affinity estimate (log intensity, higher = more binding, comparable within an allelic series)"
same,binding signal,[3],"10.9 upbm affinity estimate (log intensity, higher = more binding, comparable within an allelic series)"
GGACGGGA,binding signal,[1],"9.67 upbm affinity estimate (log intensity, higher = more binding, comparable within an allelic series)"
same,binding signal,[2],"9.5 upbm affinity estimate (log intensity, higher = more binding, comparable within an allelic series)"
same,binding signal,[3],"9.6 upbm affinity estimate (log intensity, higher = more binding, comparable within an allelic series)"
CACGGTCG,binding signal,[1],"9.6 upbm affinity estimate (log intensity, higher = more binding, comparable within an allelic series)"
same,binding signal,[2],"9.56 upbm affinity estimate (log intensity, higher = more binding, comparable within an allelic series)"
same,binding signal,[3],"9.58 upbm affinity estimate (log intensity, higher = more binding, comparable within an allelic series)"
AGGGGCCG,binding signal,[1],"9.46 upbm affinity estimate (log intensity, higher = more binding, comparable within an allelic series)"
same,binding signal,[2],"9.56 upbm affinity estimate (log intensity, higher = more binding, comparable within an allelic series)"
same,binding signal,[3],"9.42 upbm affinity estimate (log intensity, higher = more binding, comparable within an allelic series)"
GATAATCA,binding signal,[1],"10.9 upbm affinity estimate (log intensity, higher = more binding, comparable within an allelic series)"
GAACACCC,binding signal,[1],"9.57 upbm affinity estimate (log intensity, higher = more binding, comparable within an allelic series)"
same,binding signal,[2],"9.63 upbm affinity estimate (log intensity, higher = more binding, comparable within an allelic series)"
same,binding signal,[3],"9.59 upbm affinity estimate (log intensity, higher = more binding, comparable within an allelic series)"
AGCCCACC,binding signal,[1],"9.45 upbm affinity estimate (log intensity, higher = more binding, comparable within an allelic series)"
same,binding signal,[2],"9.52 upbm affinity estimate (log intensity, higher = more binding, comparable within an allelic series)"
same,binding signal,[3],"9.47 upbm affinity estimate (log intensity, higher = more binding, comparable within an allelic series)"
CCCCCCCC,binding signal,[4],"6.17 upbm affinity estimate (log intensity, higher = more binding, comparable within an allelic series)"
same,binding signal,[5],"6 upbm affinity estimate (log intensity, higher = more binding, comparable within an allelic series)"
same,binding signal,[6],"6.16 upbm affinity estimate (log intensity, higher = more binding, comparable within an allelic series)"
AGCTACGA,binding signal,[4],"6.35 upbm affinity estimate (log intensity, higher = more binding, comparable within an allelic series)"
same,binding signal,[5],"6.56 upbm affinity estimate (log intensity, higher = more binding, comparable within an allelic series)"
same,binding signal,[6],"6.35 upbm affinity estimate (log intensity, higher = more binding, comparable within an allelic series)"
CACGCTCG,binding signal,[4],"6.33 upbm affinity estimate (log intensity, higher = more binding, comparable within an allelic series)"
same,binding signal,[13],"7.92 upbm affinity estimate (log intensity, higher = more binding, comparable within an allelic series)"
same,binding signal,[5],"6.26 upbm affinity estimate (log intensity, higher = more binding, comparable within an allelic series)"
same,binding signal,[6],"6.3 upbm affinity estimate (log intensity, higher = more binding, comparable within an allelic series)"
AAATATTT,binding signal,[1],"10.7 upbm affinity estimate (log intensity, higher = more binding, comparable within an allelic series)"
same,binding signal,[2],"11.1 upbm affinity estimate (log intensity, higher = more binding, comparable within an allelic series)"
same,binding signal,[3],"11 upbm affinity estimate (log intensity, higher = more binding, comparable within an allelic series)"
AAATGATG,binding signal,[4],"8.1 upbm affinity estimate (log intensity, higher = more binding, comparable within an allelic series)"
same,binding signal,[5],"8.04 upbm affinity estimate (log intensity, higher = more binding, comparable within an allelic series)"
same,binding signal,[6],"8.35 upbm affinity estimate (log intensity, higher = more binding, comparable within an allelic series)"
CGGACGGA,binding signal,[4],"6.3 upbm affinity estimate (log intensity, higher = more binding, comparable within an allelic series)"
same,binding signal,[5],"6.37 upbm affinity estimate (log intensity, higher = more binding, comparable within an allelic series)"
same,binding signal,[6],"6.28 upbm affinity estimate (log intensity, higher = more binding, comparable within an allelic series)"
AGCTATTA,binding signal,[1],"11.1 upbm affinity estimate (log intensity, higher = more binding, comparable within an allelic series)"
same,binding signal,[2],"12.1 upbm affinity estimate (log intensity, higher = more binding, comparable within an allelic series)"
same,binding signal,[3],"11.9 upbm affinity estimate (log intensity, higher = more binding, comparable within an allelic series)"
TAATCAAA,binding signal,[1],"11.1 upbm affinity estimate (log intensity, higher = more binding, comparable within an allelic series)"
same,binding signal,[2],"12.4 upbm affinity estimate (log intensity, higher = more binding, comparable within an allelic series)"
same,binding signal,[3],"12.1 upbm affinity estimate (log intensity, higher = more binding, comparable within an allelic series)"
AAACAATA,binding signal,[4],"8.22 upbm affinity estimate (log intensity, higher = more binding, comparable within an allelic series)"
same,binding signal,[5],"8.34 upbm affinity estimate (log intensity, higher = more binding, comparable within an allelic series)"
same,binding signal,[15],"9.16 upbm affinity estimate (log intensity, higher = more binding, comparable within an allelic series)"
same,binding signal,[17],"8.8 upbm affinity estimate (log intensity, higher = more binding, comparable within an allelic series)"
same,binding signal,[6],"8.26 upbm affinity estimate (log intensity, higher = more binding, comparable within an allelic series)"
same,binding signal,[18],"8.82 upbm affinity estimate (log intensity, higher = more binding, comparable within an allelic series)"
GGAGAAAC,binding signal,[4],"6.41 upbm affinity estimate (log intensity, higher = more binding, comparable within an allelic series)"
same,binding signal,[5],"6.7 upbm affinity estimate (log intensity, higher = more binding, comparable within an allelic series)"
same,binding signal,[6],"6.58 upbm affinity estimate (log intensity, higher = more binding, comparable within an allelic series)"
AGCGCCGG,binding signal,[1],"9.57 upbm affinity estimate (log intensity, higher = more binding, comparable within an allelic series)"
same,binding signal,[2],"9.53 upbm affinity estimate (log intensity, higher = more binding, comparable within an allelic series)"
same,binding signal,[3],"9.52 upbm affinity estimate (log intensity, higher = more binding, comparable within an allelic series)"
AATGAACC,binding signal,[4],"8.42 upbm affinity estimate (log intensity, higher = more binding, comparable within an allelic series)"
same,binding signal,[5],"8.46 upbm affinity estimate (log intensity, higher = more binding, comparable within an allelic series)"
same,binding signal,[6],"8.7 upbm affinity estimate (log intensity, higher = more binding, comparable within an allelic series)"
CTCTTGGC,binding signal,[4],"6.39 upbm affinity estimate (log intensity, higher = more binding, comparable within an allelic series)"
same,binding signal,[5],"6.52 upbm affinity estimate (log intensity, higher = more binding, comparable within an allelic series)"
same,binding signal,[19],"11.6 upbm affinity estimate (log intensity, higher = more binding, comparable within an allelic series)"
same,binding signal,[6],"6.47 upbm affinity estimate (log intensity, higher = more binding, comparable within an allelic series)"
same,binding signal,[20],"11.7 upbm affinity estimate (log intensity, higher = more binding, comparable within an allelic series)"
CGGGTTCC,binding signal,[4],"6.36 upbm affinity estimate (log intensity, higher = more binding, comparable within an allelic series)"
same,binding signal,[5],"6.23 upbm affinity estimate (log intensity, higher = more binding, comparable within an allelic series)"
same,binding signal,[6],"6.28 upbm affinity estimate (log intensity, higher = more binding, comparable within an allelic series)"
GCGGAGCC,binding signal,[4],"6.64 upbm affinity estimate (log intensity, higher = more binding, comparable within an allelic series)"
same,binding signal,[5],"6.35 upbm affinity estimate (log intensity, higher = more binding, comparable within an allelic series)"
same,binding signal,[15],"7.22 upbm affinity estimate (log intensity, higher = more binding, comparable within an allelic series)"
same,binding signal,[17],"7.36 upbm affinity estimate (log intensity, higher = more binding, comparable within an allelic series)"
same,binding signal,[6],"6.57 upbm affinity estimate (log intensity, higher = more binding, comparable within an allelic series)"
same,binding signal,[18],"7.24 upbm affinity estimate (log intensity, higher = more binding, comparable within an allelic series)"
